Inconclusive results are not listed. Calls of active or inactive are those of the source. Calls follow the shape of the dose curve; as a rule, active = well fitted cell-killing curve with a large enough effect; inconclusive = small, poorly fitted or top-dose-only effect, or effect the other way; inactive = flat fitted curve, though single readings scatter.
Legend:
Assay in all cases: Primary qHTS to identify gynecologic anti-cancer compounds using libraries of approved drugs and bioactive compounds (AID 1345084); also: nearly all actives have a fitted effect of over 55% in size
Details in all cases: Gynecologic cancer cell panel viability, ATPlite luminescence, 48 h; series mostly up to 57.5 µM
OV90 = tested on: OV90
Procedure, shortened: (§1)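 48 h compound exposure at 37 C, 5% CO2; five-point qHTS. ATPlite luminescence readout of cell ATP.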

PA-1 = tested on: PA-1
Procedure, shortened: as §1

SKOV3 = tested on: SKOV3
Procedure, shortened: as §1

Tov-21-G = tested on: Tov-21-G
Procedure, shortened: as §1

Tov112D = tested on: Tov112D
Procedure, shortened: as §1
% is scaled to controls: 0 for no effect and ±100 for the full control effect.

O=C(OCC1=C[C@@H](O)[C@@H]2C=CO[C@@H](O[C@@H]3O[C@H](CO)[C@@H](O)[C@H](O)[C@H]3O)[C@H]12)c1ccc(O)cc1
inactive: Potency (OV90) | Potency (PA-1) | Potency (SKOV3) | Potency (Tov-21-G) | Potency (Tov112D)

CCCC/C=C\CCCCCc1cc(=O)c2ccccc2n1C
inactive: Potency (OV90) | Potency (PA-1) | Potency (SKOV3) | Potency (Tov-21-G) | Potency (Tov112D)

CC1OC(OC2CCC3(C)C(CCC4(C)C3C=CC35OCC6(CCC(C)(C)CC63)CCC45C)C2(C)CO)C(OC2OC(CO)C(O)C(O)C2O)C(O)C1OC1OC(CO)C(O)C(O)C1O (stereo not given)
inactive: activity change, negative = cytotoxicity (OV90) -14.8% [at 11.6 µM] | activity change, negative = cytotoxicity (PA-1) 5.66% [at 11.6 µM] | activity change, negative = cytotoxicity (SKOV3) 6.92% [at 11.6 µM] | activity change, negative = cytotoxicity (Tov-21-G) 3.71% [at 11.6 µM] | activity change, negative = cytotoxicity (Tov112D) 11.6% [at 11.6 µM]

C=C(C(=O)O)[C@@H]1CC[C@H](C)[C@@H]2CC(=O)C(C)=C2C1
inactive: Potency (OV90) | Potency (PA-1) | Potency (SKOV3) | Potency (Tov-21-G) | Potency (Tov112D)

Nc1ccc(-n2nc(C(F)(F)F)cc2C(F)(F)F)cc1
inactive: Potency (OV90) | Potency (PA-1) | Potency (SKOV3) | Potency (Tov-21-G) | Potency (Tov112D)

CC1(C)Oc2ncnc(N)c2N=C1c1ccc(C2CCC(CC(=O)O)CC2)cc1 (stereo not given)
inactive: Potency (OV90) | Potency (PA-1) | Potency (SKOV3) | Potency (Tov-21-G) | Potency (Tov112D)

Cc1cc(OCCN2CCOCC2)nn1-c1ccc2ccccc2c1
inactive: Potency (OV90) | Potency (PA-1) | Potency (SKOV3) | Potency (Tov-21-G) | Potency (Tov112D)

CC(C)c1ccc2c(c1)C(O)CC1C(C)(C(=O)O)CCCC21C (stereo not given)
inactive: Potency (OV90) | Potency (PA-1) | Potency (SKOV3) | Potency (Tov-21-G) | Potency (Tov112D)

COc1c2c(c(C)c3c1C(=O)OC3)OC1(C)CC(O)C34OC(O)(CCC3(C)C1C2)OC4(C)C (stereo not given)
inactive: Potency (OV90) | Potency (PA-1) | Potency (SKOV3) | Potency (Tov-21-G) | Potency (Tov112D)

C=C1CCC[C@]2(C)CC[C@@](O)(C(=C)C(=O)O)C[C@@H]12
inactive: Potency (OV90) | Potency (PA-1) | Potency (SKOV3) | Potency (Tov-21-G) | Potency (Tov112D)

COC(=O)C(CC1(O)c2ccccc2N2C(=O)C(C)(C)N(O)C21)n1cnc2ccccc2c1=O (stereo not given)
inactive: Potency (OV90) | Potency (PA-1) | Potency (SKOV3) | Potency (Tov-21-G) | Potency (Tov112D)

C[C@@H]1O[C@@H](OC[C@H]2O[C@@H](OCc3ccccc3)[C@H](O)[C@@H](O)[C@@H]2O)[C@H](O)[C@H](O)[C@H]1O
inactive: Potency (OV90) | Potency (PA-1) | Potency (SKOV3) | Potency (Tov-21-G) | Potency (Tov112D)

CN(C)CCC[C@]1(c2ccc(F)cc2)OCc2cc(C#N)ccc21
inactive: Potency (OV90) | Potency (PA-1) | Potency (SKOV3) | Potency (Tov-21-G) | Potency (Tov112D)

CC(C)=C1CC2C(CCC2(C)O)C(C)(O)CC1=O (stereo not given)
inactive: Potency (OV90) | Potency (PA-1) | Potency (SKOV3) | Potency (Tov-21-G) | Potency (Tov112D)

C=CCC1=C[C@]2(OC)[C@H](C)[C@@H](c3ccc(OC)c(OC)c3)O[C@]2(OC)CC1=O
inactive: Potency (OV90) | Potency (PA-1) | Potency (SKOV3) | Potency (Tov-21-G) | Potency (Tov112D)

COc1cnc(-c2ccc(Cn3c(CC(C)(C)C(=O)O)c(SC(C)(C)C)c4cc(OC[C@@H]5Cc6ccccc6N5C(C)=O)ccc43)cc2)nc1
inactive: Potency (OV90) | Potency (PA-1) | Potency (SKOV3) | Potency (Tov-21-G) | Potency (Tov112D)

Cc1occc(=O)c1O[C@@H]1O[C@H](CO[C@@H]2OC[C@](O)(CO)[C@H]2O)[C@@H](O)[C@H](O)[C@H]1O
inactive: Potency (OV90) | Potency (PA-1) | Potency (SKOV3) | Potency (Tov-21-G) | Potency (Tov112D)

C=C(C(=O)O)C1CC(O)C2(C)CCCC(C)(O)C2C1 (stereo not given)
inactive: Potency (OV90) | Potency (PA-1) | Potency (SKOV3) | Potency (Tov-21-G) | Potency (Tov112D)

CC(=O)/C=C/C1(O)C(C)=CC(=O)CC1(C)C (stereo not given)
inactive: Potency (OV90) | Potency (PA-1) | Potency (SKOV3) | Potency (Tov-21-G) | Potency (Tov112D)

CCC(C)C(=O)O[C@H]1[C@@H](O[C@H]2O[C@H](CO)[C@@H](O)[C@H](O)[C@H]2O)O[C@H](CO)[C@@H](O)[C@@H]1O (stereo not given in full)
inactive: Potency (OV90) | Potency (PA-1) | Potency (SKOV3) | Potency (Tov-21-G) | Potency (Tov112D)

C[C@@H]1O[C@@H](O[C@H]2[C@H](OC(=O)[C@]34CCC(C)(C)C[C@H]3C3=CCC5[C@@]6(C)C[C@@H](O)[C@@H](O[C@@H]7O[C@H](CO)[C@@H](O)[C@H](O)[C@H]7O)[C@@](C)(CO)C6[C@H](O)C[C@@]5(C)[C@]3(C)CC4)OC[C@H](O)[C@@H]2O)[C@H](O)[C@H](O[C@@H]2OC[C@](O)(CO)[C@H]2O)[C@H]1O[C@@H]1OC[C@@H](O)[C@H](O[C@H]2O[C@H](C)[C@@H](O)[C@H](O)[C@@H]2O)[C@H]1O (stereo not given in full)
inactive: activity change, negative = cytotoxicity (OV90) -9.58% [at 6.55 µM] | activity change, negative = cytotoxicity (PA-1) 3.83% [at 6.55 µM] | activity change, negative = cytotoxicity (SKOV3) 3.05% [at 6.55 µM] | activity change, negative = cytotoxicity (Tov-21-G) -0.147% [at 6.55 µM] | activity change, negative = cytotoxicity (Tov112D) 7.72% [at 6.55 µM]
